Test results published in the supplement of paper PMC4022240.
± gives the standard deviation.

T1: HaloTag-ATRX ADD domain (163-292)
T1 chain: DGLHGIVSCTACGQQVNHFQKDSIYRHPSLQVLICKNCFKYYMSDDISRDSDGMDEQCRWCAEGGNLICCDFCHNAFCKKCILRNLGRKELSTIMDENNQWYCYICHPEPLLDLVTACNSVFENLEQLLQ


What was measured:
Assay in all cases: peptide microarray binding signal (635 nm), min-max normalized on array (fraction of array maximum); higher = stronger binding
[1] = target: T1, HaloTag-ATRX ADD domain (163-292)
In short: (§1)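 Histone 13-mer peptide–cellulose conjugates were printed in triplicate on nitrocellulose with a Cy3 tracer, then blocked overnight at 4°C. Arrays were probed for 1 h at 4°C with biotin-labelled HaloTag reader fusions (10 nM to 1 μM) plus streptavidin-Alexa Fluor 647, or with rabbit histone antibodies (1:10,000 to 1:2,000) plus anti-rabbit Alexa 647. An Axon GenePix 4000B scanned 635 nm for signal and 532 nm for misprints. Binding signal is the triplicate-spot mean intensity, min-max scaled per library.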

[2] = target: HaloTag-ING2 PHD (mouse Ing2 200-280)
In short: as §1

[3] = target: anti-H3K4me3 antibody ab8580
In short: as §1

[4] = target: anti-H3K9me3 antibody ab8898
In short: as §1

[5] = peptide region: Unmod H2A variant, binder concentration: 50 nM
[6] = peptide region: Unmod H2A variant, binder concentration: 500 nM
[7] = peptide region: Unmod H2A variant, binder concentration: 10 nM
[8] = peptide region: Unmod H2A variant, binder concentration: 100 nM
[9] = peptide region: Unmod H2A variant, binder concentration: 1:2,000 dilution
[10] = peptide region: Unmod H2A variant, binder concentration: 1:10,000 dilution
[11] = peptide region: Unmod H2B variant, binder concentration: 1:2,000 dilution
[12] = peptide region: Unmod H2B variant, binder concentration: 1:10,000 dilution

Binder | peptide microarray binding signal [1, 5] | peptide microarray binding signal [1, 6] | peptide microarray binding signal [2, 7] | peptide microarray binding signal [2, 8] | peptide microarray binding signal [3, 9] | peptide microarray binding signal [3, 10] | peptide microarray binding signal [4, 9] | peptide microarray binding signal [4, 10] | peptide microarray binding signal ([1]; peptide region: Unmod H2B variant, binder concentration: 50 nM) | peptide microarray binding signal ([1]; peptide region: Unmod H2B variant, binder concentration: 500 nM) | peptide microarray binding signal ([2]; peptide region: Unmod H2B variant, binder concentration: 10 nM) | peptide microarray binding signal ([2]; peptide region: Unmod H2B variant, binder concentration: 100 nM) | peptide microarray binding signal [3, 11] | peptide microarray binding signal [3, 12] | peptide microarray binding signal [4, 11] | peptide microarray binding signal [4, 12]
RNDEELNKLLGKV [Unmod H2A variant R N D E E L N K L L G K V] | 0.0192 ± 0.00022 | 0.024 ± 0.0011 | 0.00513 ± 0.00017 | 0.00907 ± 0.002 | 0.00181 ± 0.00069 | 0.00217 ± 3.9e-05 | 0.00159 ± 3.2e-05 | 0.001787 ± 1.7e-05 |  |  |  |  |  |  |  | 
PEVSSKGATISKK [Unmod H2B variant P E V S S K G A T I S K K] |  |  |  |  |  |  |  |  | 0.0052 ± 0.00018 | 0.00605 ± 0.00026 | 0.003103 ± 3e-05 | 0.00468 ± 0.00025 | 0.00051 ± 1.5e-05 | 0.000742 ± 1.3e-05 | 0.000362 ± 1.3e-05 | 0.000634
IQAVLLPKKTESH [Unmod H2A variant I Q A V L L P K K T E S H] | 0.0353 ± 0.0028 | 0.0333 ± 0.018 | 0.0199 ± 0.00099 | 0.0828 ± 0.029 | 0.00283 ± 0.0019 | 0.00371 ± 0.00028 | 0.00285 ± 0.00015 | 0.0045 ± 0.00048 |  |  |  |  |  |  |  | 
GNAARDNKKTRII [Unmod H2A variant G N A A R D N K K T R I I] | 0.0155 ± 0.0014 | 0.0214 ± 0.0004 | 0.003223 ± 1.8e-05 | 0.0051 ± 0.00053 | 0.00162 ± 0.0002 | 0.000799 ± 8.3e-06 | 0.000362 ± 6.3e-06 | 0.000577 ± 6.2e-06 |  |  |  |  |  |  |  | 
ILELAGNAARDNK [Unmod H2A variant I L E L A G N A A R D N K] | 0.048 ± 0.0046 | 0.0752 ± 0.011 | 0.0242 ± 0.0025 | 0.0721 ± 0.0091 | 0.0104 ± 0.0051 | 0.015 ± 0.0031 | 0.00921 ± 0.0019 | 0.0132 ± 0.0022 |  |  |  |  |  |  |  | 
RNDEELNKLLGRV [Unmod H2A variant R N D E E L N K L L G R V] | 0.0189 ± 0.0014 | 0.00157 ± 0.00011 | 0.00269 ± 9.9e-05 | 0.0085 ± 0.00045 | 0.000189 ± 4.1e-06 | 0.0016 ± 9.6e-05 | 0.000604 ± 2e-05 | 0.00173 ± 3.3e-05 |  |  |  |  |  |  |  | 
ILELAGNASRDNK [Unmod H2A variant I L E L A G N A S R D N K] | 0.0191 ± 0.0013 | 0.04029 ± 0.00036 | 0.00734 ± 0.00031 | 0.0487 ± 0.0018 | 0.0164 ± 0.0026 | 0.00354 ± 0.00017 | 0.00523 ± 0.00098 | 0.00536 ± 0.0001 |  |  |  |  |  |  |  | 
GAGAPVYMAAVLE [Unmod H2A variant G A G A P V Y M A A V L E] | 0.0137 ± 0.00082 | 0.0173 ± 0.0023 | 0.0083 ± 0.0011 | 0.0205 ± 0.0014 | 0.00425 ± 0.00061 | 0.0016 ± 0.00012 | 0.000846 ± 4.3e-05 | 0.00144 ± 3.7e-05 |  |  |  |  |  |  |  | 
LNKLLGGVTIAQG [Unmod H2A variant L N K L L G G V T I A Q G] | 0.027 ± 0.0084 | 0.0141 ± 0.0028 | 0.00615 ± 0.00035 | 0.0259 ± 0.0025 | 0.00748 ± 0.0012 | 0.00177 ± 0.0002 | 0.0011 ± 4.3e-05 | 0.00138 ± 3.6e-05 |  |  |  |  |  |  |  | 
LAAVLEYLTAEIL [Unmod H2A variant L A A V L E Y L T A E I L] | 0.0089 ± 0.00038 | 0.00462 ± 0.00017 | 0.00215 ± 4.5e-05 | 0.00184 ± 0.00015 | 0.00238 ± 0.0001 | 0.000913 ± 1.6e-05 | 0.0003775 ± 3.7e-06 | 0.00075 ± 7.9e-06 |  |  |  |  |  |  |  | 
GVLPNIQAVLLPK [Unmod H2A variant G V L P N I Q A V L L P K] | 0.0417 ± 0.0058 | 0.0254 ± 0.026 | 0.0142 ± 0.0058 | 0.0437 ± 0.0091 | 0.000944 ± 0.00025 | 0.0081 ± 0.0012 | 0.00384 ± 0.00031 | 0.0113 ± 0.0018 |  |  |  |  |  |  |  | 
RNDEELNKLLGGV [Unmod H2A variant R N D E E L N K L L G G V] | 0.0156 ± 0.00038 | 0.0164 ± 0.00093 | 0.00412 ± 5.7e-05 | 0.00397 ± 0.0011 | 0.0091 ± 0.00022 | 0.00171 ± 3.3e-05 | 0.0018 ± 0.00014 | 0.00259 ± 6.1e-05 |  |  |  |  |  |  |  | 
VTIAQGGVLPNIQ [Unmod H2A variant V T I A Q G G V L P N I Q] | 0.0238 ± 0.001 | 0.0447 ± 0.00046 | 0.0169 ± 0.00042 | 0.0193 ± 0.0019 | 0.00821 ± 0.007 | 0.00451 ± 0.0005 | 0.00338 ± 0.00037 | 0.00306 |  |  |  |  |  |  |  | 
DNKKTRIIPRHLQ [Unmod H2A variant D N K K T R I I P R H L Q] | 0.0223 ± 0.0044 | 0.0112 ± 0.0059 | 0.00245 ± 9.1e-05 | 0.0078 ± 0.0012 | 0.000472 ± 9.6e-05 | 0.00183 ± 0.00033 | 0.000317 ± 2.5e-05 | 0.000923 ± 7.7e-05 |  |  |  |  |  |  |  | 
LNKLLGKVTIAQG [Unmod H2A variant L N K L L G K V T I A Q G] | 0.0216 ± 0.0016 | 0.028 ± 0.0031 | 0.006087 ± 5.8e-05 | 0.032 ± 0.015 | 0.00715 ± 0.00038 | 0.00171 ± 3.3e-05 | 0.00115 ± 4.6e-05 | 0.001614 ± 1.6e-05 |  |  |  |  |  |  |  | 
LQLAIRNDEELNK [Unmod H2A variant L Q L A I R N D E E L N K] | 0.0213 ± 0.0039 | 0.0279 ± 0.0038 | 0.005968 ± 4.9e-05 | 0.03182 ± 0.00024 | 0.0182 ± 0.0049 | 0.00422 ± 0.00051 | 0.00439 ± 0.00042 | 0.00588 ± 0.00021 |  |  |  |  |  |  |  | 
YLTAEILELAGNA [Unmod H2A variant Y L T A E I L E L A G N A] | 0.0171 ± 0.0047 | 0.00443 ± 0.0022 | 0.00203 ± 0.00013 | 0.00149 ± 4.1e-05 | 0.000717 ± 0.00017 | 0.00126 | 0.000664 ± 3.6e-05 | 0.00196 ± 0.00018 |  |  |  |  |  |  |  | 
GAGAPVYLAAVLE [Unmod H2A variant G A G A P V Y L A A V L E] | 0.0133 ± 0.00042 | 0.00505 ± 0.0014 | 0.0031 ± 0.00049 | 0.0137 ± 0.00099 | 0.000189 ± 8.9e-06 | 0.0016 ± 2.7e-05 | 0.000423 ± 1.1e-05 | 0.00104 ± 2.8e-05 |  |  |  |  |  |  |  | 
GNASRDNKKTRII [Unmod H2A variant G N A S R D N K K T R I I] | 0.0142 ± 0.00075 | 0.00895 ± 0.0037 | 0.0031 ± 0.00011 | 0.00673 ± 0.00046 | 0.000396 ± 2.5e-05 | 0.0012 ± 4.3e-05 | 0.000272 ± 4.9e-06 | 0.00075 ± 7.9e-06 |  |  |  |  |  |  |  | 
MAAVLEYLTAEIL [Unmod H2A variant M A A V L E Y L T A E I L] | 0.0107 ± 0.00027 | 0.00667 ± 0.00052 | 0.00173 ± 2.1e-05 | 0.000992 ± 2.8e-05 | 0.00829 ± 0.0044 | 0.00217 ± 3.9e-05 | 0.000529 ± 1.3e-05 | 0.00075 ± 1.6e-05 |  |  |  |  |  |  |  | 
